# Measurements from PubChem BioAssay (NCI).
# Compounds without any hit were thinned out: in the full panel of roughly 79,000, 15% have a hit. Calls of active or inactive are those of the source. No stated cut-off is given here; in the data, active means growth inhibition above about 70%; inactive means the rest.
# Assay: NCI Yeast Anticancer Drug Screen. Data for the rad50 strain (AID 155);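 further: 0% = growth of vehicle-only cultures of the same strain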
# Details: S. cerevisiae rad50 strain growth inhibition; at 100.0 µM; stronger effect = higher value
# In short: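 Vehicle-treated cultures provide the reference for the growth inhibition reported for compound-exposed, repair-deficient yeast.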
row,Structure (SMILES),growth inhibition
1,CCN(CC)CC[n+]1ccc2c(C)c3[nH]c4ccc(O)cc4c3c(C)c2c1,93% (active)
2,O=[n+]1c2ccc(Cl)cc2n([O-])c2ccc(Cl)cc21,81% (active)
3,CCOP(=O)(OCC)C(Cc1ccccc1)N=C(c1ccccc1)c1ccccc1 (centres undefined),98% (active)
4,CC[C@@]1(O)C(=O)OCc2c1cc1n(c2=O)Cc2cc3c(N)cccc3nc2-1,83% (active)
5,COC1C=COC2(C)Oc3c(C)c(O)c4c(c3C2=O)/C(=N/C2CCC(O)OC2C)C=C(NC(=O)/C(C)=C\C(=O)C2CC2C(O)C(C)C(O)C(C)C(OC(C)=O)C1C)C4=O (centres undefined),90% (active)
6,COc1cc2c(c(OC)c1OC)-c1c(cc3c(c1OC)OCO3)CC(C)C(C)(O)C2OC(=O)c1ccccc1 (centres undefined),50% (inactive)
7,O=c1ssc2ncccc12,99% (active)
8,O=C1C2C(C(=O)N1c1ccc(OCc3ccccc3)cc1)C1c3ccccc3C2C2CCCCN21 (centres undefined),94% (active)
9,COc1ccc(-c2cn(-c3ccc(I)cc3)c3ncnc(N)c23)cc1,-10% (inactive)
10,CCOC(=O)C(NC(=O)c1ccccc1)(N1CCN(c2cc3c(cc2F)c(=O)c(C(=O)O)cn3C2CC2)CC1)C(F)(F)F (centres undefined),79% (active)
11,C/C(=N\O)C1CC2C=C(C#N)C1N(Cc1ccccc1)C2 (centres undefined),5% (inactive)
12,CC/C(=C(\c1ccccc1)c1ccc(OCCN(C)C)cc1)c1ccccc1,97% (active)
13,COc1ccccc1N=NC(C(=O)c1ccccc1)C(=O)c1ccccc1,96% (active)
14,CC(O)C(O)C(O)C(/C=N\Nc1ccccc1)=N/Nc1ccccc1 (centres undefined),98% (active)
15,COc1ccc(/C=C2\SC(=S)N(/C=C/c3nc4ccccc4[nH]c3=O)C2=O)cc1OC,85% (active)
16,N#CN=Nc1cc(Cl)c(N=NC#N)cc1Cl,55% (inactive)
17,Cc1ccc(S(=O)(=O)Oc2cc(Cl)c(Cl)cc2Cl)cc1,17% (inactive)
18,c1ccc2c(c1)Oc1cccc3cccc-2c13,62% (inactive)
19,O=C(c1ccc(Cl)cc1Cl)C(Cl)Cl,98% (active)
20,CC(C)C1=CCC2C(=C1)CCC1C(C)(C(=O)O)CCCC21C (centres undefined) (tested in a mixture with another compound),92% (active)

row,Structure (SMILES),growth inhibition
1,COc1cc(/C=C2\CCc3ccccc3C2=O)cc(OC)c1OC,72% (active)
2,CC(=O)[O][Bi]([c]1ccccc1)[c]1ccccc1,95% (active)
3,S=C(N/N=C/c1ccccn1)Nc1ccc(Cl)cc1,59% (inactive)
4,COc1cc(CC2CC(c3ccc4c(c3)OCO4)OC2=O)cc(OC)c1OC (centres undefined),13% (inactive)
5,CNC1C(OC2C(OC3C(O)C(O)C(N=C(N)N)C(O)C3N=C(N)N)OC(C)C2(O)CO)OC(CO)C(O)C1O (centres undefined),-11% (inactive)
6,NNC(=O)CCc1ccc2ccc3ccccc3c2c1,58% (inactive)
7,Oc1ccc2ccccc2c1C(c1ccc(Cl)cc1)c1c(O)ccc2ccccc12,89% (active)
8,CCCCN(CCCC)CCSc1ccc(Cl)cc1,96% (active)
9,CCC(C)COC(=O)c1ccc(N=Cc2ccc(C=Nc3ccc(C(=O)OCC(C)CC)cc3)cc2)cc1 (centres undefined),21% (inactive)
10,CC1(C)C(=O)OC(n2cc(F)c(=O)[nH]c2=O)C1=O (centres undefined),37% (inactive)
11,O=[N+]([O-])CC(SCc1ccccc1)c1ccc2c(c1)OCO2 (centres undefined),98% (active)
12,COc1cc2c(cc1[N+](=O)[O-])C(=O)C(Br)(Br)CCC2,95% (active)
13,OCC1OC(OCC(O)C(O)C(O)C(/C=N/Nc2ccccc2)=N/Nc2ccccc2)C(O)C(O)C1O (centres undefined),55% (inactive)
14,COc1ccc(N=C2C(=O)Nc3ccc(Br)cc32)cc1,-5% (inactive)
15,Cn1c(=O)c2ccccc2c2ccccc21,94% (active)
16,CC[n+]1ccc2c(C)c3[nH]c4ccc(O)cc4c3c(C)c2c1,90% (active)
17,CC(=O)ON1C(=O)c2cccc3cccc(c23)C1=O,98% (active)
18,COc1ccc2ccc3ccccc3c2c1C=O,79% (active)
19,OC1CCCc2c1cc1ccc3cccc4ccc2c1c34 (centres undefined),88% (active)
